Compound activity deposited in PubChem BioAssay by several laboratories.
A selection: hits, their analogues and other compounds. The true share with any hit is near 4.7%.
rCAG RNA binder = molecules binding r(CAG) RNA repeats. inhibition, % at 3 µM. AID 651821. r(CAG) RNA repeat, TO-PRO-1 dye displacement fluorescence. hit rate 1.3% among 370,000;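 active means inhibition above the plate cutoff, the mean of all test compounds on that plate plus 3 SD, cut at about 35% in these data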;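 further: 0% = DMSO alone and 100% = 100 µM mitoxantrone as full dye displacement; higher means more dye released from RNA so lower well fluorescence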
KLK7 zymogen act = activators of human kallikrein-7 zymogen | purified proKLK7, EDANS-DABCYL substrate fluorescence; 100% is mature enzyme control, 0% vehicle | activation, % at 7 µM | hit rate 0.9% among 370,000;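 active means activation above the mean of all tested compounds plus 3 SD, computed per campaign excluding outliers beyond control limits, cut at about 13% in these data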
ADAM17 inh = inhibits human ADAM17; recombinant ADAM17, EDANS/DABCYL FRET peptide cleavage; P78536; inhibition, % at 6.95 µM; hit rate 0.83% among 370,000; AID 720648;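 active means inhibition above the mean of compounds lying between control limits plus 3 SD, set per campaign, cut at about 8.5% in these data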;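 further: 0% = DMSO-only wells as the low control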
ADAM10 inh = ADAM10 inhibition, QFRET primary screen; O14672; recombinant ADAM10, EDANS/DABCYL FRET peptide cleavage, 3 h; AID 720582; hit rate 0.62% among 370,000; inhibition, % at 7 µM;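 active means inhibition above a per-campaign cutoff equal to the mean of compounds falling between control-based bounds plus 3 SD, cut at about 20% in these data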;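 further: 0% = DMSO wells while the 100% control is not disclosed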
Target sequence (O14672 214-748 limits assumed): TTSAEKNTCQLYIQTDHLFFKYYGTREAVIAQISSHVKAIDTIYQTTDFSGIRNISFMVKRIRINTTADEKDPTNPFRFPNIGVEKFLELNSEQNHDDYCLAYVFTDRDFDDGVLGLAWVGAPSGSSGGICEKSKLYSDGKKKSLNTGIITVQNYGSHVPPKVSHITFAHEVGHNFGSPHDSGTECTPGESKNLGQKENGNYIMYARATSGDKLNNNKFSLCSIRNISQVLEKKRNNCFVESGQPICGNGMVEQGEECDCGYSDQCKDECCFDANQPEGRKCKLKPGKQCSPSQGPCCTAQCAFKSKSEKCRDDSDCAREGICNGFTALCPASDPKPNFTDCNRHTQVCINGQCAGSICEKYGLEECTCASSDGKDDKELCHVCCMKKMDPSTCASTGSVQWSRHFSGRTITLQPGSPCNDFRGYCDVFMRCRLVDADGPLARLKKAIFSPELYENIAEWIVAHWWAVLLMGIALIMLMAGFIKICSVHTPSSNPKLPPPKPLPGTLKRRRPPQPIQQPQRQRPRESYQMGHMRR
MPTP block = permeability transition pore inhibition. isolated mouse mitochondria, Ca2+ swelling absorbance, 30 min. inhibition, % at 10 µM. hit rate 1.4% among 360,000;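 active means inhibition of 50% or more, scaled per plate between neutral and stimulator controls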;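 further: 0% = DMSO wells given calcium and 100% = 1 mM EGTA wells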
Pemphigus Ab inh = blocks pemphigus antibody binding to human desmoglein-3; DSG3-coupled beads, scFv-anti-DSG3-GFP binding, flow cytometry; active compounds read low; binding (percent of control), % at 10 µM; AID 588358; P32926; hit rate 0.48% among 310,000;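 active means binding more than 3 SD below its plate's average and above zero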;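 further: hits lower antibody fragment binding to DSG3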
ADAM10 confirm = confirmation of inhibitors of human ADAM10; ADAM10 QFRET peptide cleavage, EDANS fluorescence; shares compounds with ADAM10 inh; hit rate 1% among 2,100; inhibition, % at 6.95 µM;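 active means inhibition above about 20% chosen separately for each screening run, limit read from the data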;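 further: 0% = DMSO wells and 100% = marimastat wells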
ADAM17 ctr = inhibits human ADAM17 in ADAM10 exosite counter-screen; shares compounds with ADAM10 inh; ADAM17 QFRET peptide cleavage, EDANS fluorescence; inhibition, % at 6.95 µM; hit rate 0.5% among 2,100; AID 743214;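 active means mean triplicate inhibition above the solvent-only control wells' mean plus 3 SD, cut at about 12% in these data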;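 further: 0% = DMSO wells and 100% = marimastat wells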
ADAM10 ctr = inhibits human ADAM10 in ADAM17 exosite counter-screen; shares compounds with ADAM17 inh; recombinant ADAM10, EDANS/DABCYL FRET peptide cleavage, 3 h; inhibition, % at 6.95 µM; hit rate 47% among 2,900; AID 743256;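 active means mean inhibition over the triplicate runs exceeds the activity threshold set in the earlier primary screen, cut at about 20% in these data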;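 further: 0% = DMSO wells and 100% = marimastat wells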
ADAM17 confirm = human ADAM17 inhibition, confirmation; inhibition, % at 6.95 µM; hit rate 65% among 2,900; shares compounds with ADAM17 inh; recombinant ADAM17, EDANS/DABCYL QFRET peptide cleavage;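 active means mean inhibition across replicates above the hit cutoff set in the primary screen, cut at about 8.5% in these data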;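 further: 0% = DMSO wells and 100% = marimastat wells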
* = called active by the depositor; i = inactive; ? = inconclusive; · = no result given; ! = not active in a repeat.

SMILES	rCAG RNA binder	KLK7 zymogen act	ADAM17 inh	ADAM10 inh	MPTP block	Pemphigus Ab inh	ADAM10 confirm	ADAM17 ctr	ADAM10 ctr	ADAM17 confirm
N=c1c2c(ncn1Cc1ccco1)Oc1ccc3ccccc3c1C2c1ccccc1 (stereo not given)	10	0	11*	20*	7	127	7	2	19	12*
CCOc1ccc(NC(=S)NCc2ccco2)cc1	-2	1	-2	-7	-2	101	·	·	·	·
CC(=O)c1cccc(-c2ccnc3c2CC(C(=O)Nc2ccc(Cl)cc2)O3)c1 (stereo not given)	0	0	8.7*	24*	3	·	3	1	11	7
O=C(COc1ncnc2c1cnn2-c1ccccc1)Nc1ccc(S(=O)(=O)N2CCCCC2)cc1	16	-1	9.8*	21*	5	100	2	1	33*	17*
O=C(C(=Cc1ccc(F)cc1)c1ccccc1)c1ccc(O)cc1	11	0	9.6*	24*	29	98	4	1	27*	11*
O=C(NCC(F)(F)F)c1cc2c(c(-c3cccc(-c4ccccc4F)c3)n1)[C@@H](CCO)N(C(=O)CC1CC1)C2	5	1	10*	20*	0	·	2	0	13	11*
CCN(CC)C(=O)[C@H]1C[C@H](CC(=O)NC/C=C(\C)CCC=C(C)C)C(=O)N2CCc3c([nH]c4cc(CCC(=O)N(C)C)ccc34)[C@]12C	·	·	·	·	2	100	·	·	·	·
O=C(NO)c1ccc(OC(F)F)cc1	4	0	15*	25*	0	97	11	2	15	19*
Cc1onc(-c2c(Cl)cccc2Cl)c1C(=O)N[C@@H]1C(=O)N2[C@@H]1SC(C)(C)[C@@H]2C(=O)O	31	0	9.6*!	21*!	-1	107	0	0	1	3
O=C(CSc1nc2ccccc2[nH]1)NC1CCCc2ccccc21 (stereo not given)	0	0	3	4	0	97	·	·	·	·
Cc1cc(C)c(O)c(-c2n[nH]c3c2C(c2cccc(O)c2)N(Cc2ccco2)C3=O)c1 (stereo not given)	12	0	21*	37*	9	94	7	1	48*	23*
OCC1(Cc2cccc(C(F)(F)F)c2)CCN(Cc2cc(F)cc(F)c2)CC1	-8	0	8	19	2	105	·	·	·	·
CCc1nc2c(OCCC3CCCCC3)cccn2c1N(C)C(=O)c1ccc(C)cc1	4	1	15*	29*	-3	·	7	2	10	7
Cc1ccccc1N=C(NOCc1ccc(Cl)cc1Cl)c1nonc1N	1	1	9.6*	20*	3	125	14	3	33*	24*
COc1cc(C(=O)NC2CCCCN(C)C2=O)cc(OC)c1OC (stereo not given)	1	0	-4	-7	·	·	·	·	·	·
CCCNC(=O)C1(CC2CC(c3ccccc3)=NO2)CCN(C(=O)Cc2ccc(F)cc2)CC1 (stereo not given)	1	0	6	6	-3	106	·	·	·	·
COc1cc(C(=O)NCCc2ccc3c(c2)OCCO3)ccc1OCC(=O)N1CCOCC1	-3	-1	-3	-12	1	108	·	·	·	·
CC1(C)CCN2CCC(C)(C)c3c(O)ccc1c32	-15	0	-12	-30	1	175	·	·	·	·
CCOC(=O)[C@@]12CCC3=C1N(CCC3)C(=O)[C@H](CC(=O)NCc1cccc3ccccc13)C2	4	-1	-7	-3	·	·	·	·	·	·
COc1ccc(NS(=O)(=O)c2cccc(NC(=O)CCC(=O)c3ccc(Cl)cc3)c2)cc1	12	0	14*	30*	45	98	7	2	34*	19*
O=C1N[C@@H](Cc2c[nH]c3ccccc23)COC(=O)[C@@H](Cc2ccc(F)cc2)CC/C=C/C[C@@H]1CC(=O)N(CCO)Cc1ccccc1	14	0	10*	18	-4	98	·	·	59*	28*
C#CCN(C(=O)c1cc(COc2cccc(C(F)(F)F)c2)on1)C1CCCCC1	-5	0	10*	24*	2	100	8	3	55*	19*
CSc1nncc(/C(C)=N\Nc2cccc(C)c2)n1	5	0	0	4	-7	110	·	·	·	·
COc1cc(/C=C2\C(=N)N3N=C(S(C)(=O)=O)SC3=NC2=O)ccc1OCCOc1ccc(C)cc1	24	-1	-4	-7	6	?	·	·	·	·
COc1ccc(C)cc1NC(=O)COC(=O)c1c(C)nn(-c2ccccc2)c1C	4	0	1	3	5	96	·	·	·	·
SMILES	rCAG RNA binder	KLK7 zymogen act	ADAM17 inh	ADAM10 inh	MPTP block	Pemphigus Ab inh	ADAM10 confirm	ADAM17 ctr	ADAM10 ctr	ADAM17 confirm
CCCCCCNC(=O)O[C@H]1Cn2c(=O)n(CCCCCC)c(=O)n2[C@@H]2CN(S(=O)(=O)c3ccc(C)cc3)C[C@]12O	6	0	11*	20*	0	106	14	4	40*	22*
CC1(c2nnnn2Cc2ccccc2)CN(S(C)(=O)=O)CC(=O)N1Cc1cccs1 (stereo not given)	2	0	2	6	·	·	·	·	·	·
Cc1ccc(NC(=O)c2cc(NC(=O)/C=C\C(=O)O)ccc2N2CCCCC2)cc1	9	0	19*	24*	0	108	9	2	-10	1
Cc1cc(C)c(S(=O)(=O)N2C[C@H]3CON(C)[C@H]3C[C@H]2c2ccc(-n3ccnc3)cc2)c(C)c1	2	1	-7	-13	·	·	·	·	·	·
COc1ccc2c(c1)N=C(c1[nH]c3ccccc3c1CCN1C(=O)c3ccccc3C1=O)[C@]2(O)CCN1C(=O)c2ccccc2C1=O	·	·	-2	-5	·	·	·	·	·	·
C#CC1(O)CCC2C3CCc4cc(O)cc(C)c4C3CCC21C (stereo not given)	3	0	7	12	0	101	·	·	·	·
COCCN1C=C(C(=O)OC)C(c2ccccc2C(F)(F)F)C(C(=O)OC)=C1	-2	-17	i	i	2	66	·	·	·	·
O=C(N[C@H](C(=O)N1CCC[C@H]1C(=O)NCCc1ccccc1Cl)C1CCCCC1)C1CC1	1	0	-1	-7	·	·	·	·	·	·
COc1ccccc1NC(=O)Nc1nc(C(N)CCc2ccccc2)cs1 (stereo not given)	22	0	8	7	6	·	·	·	·	·
COc1cccc(C(=O)Nc2ccccc2C(=O)NCC2CCCO2)c1 (stereo not given)	-4	0	2	7	1	106	·	·	·	·
